# Source: PubChem BioAssay (National Center for Advancing Translational Sciences (NCATS))
# Shown are actives, neighbours in structure and some others; about 2.4% of the full set was active somewhere.
# D2 PAM-1 = positively modulates the human D2 dopamine receptor allosterically. HEK293 T-REx D2, calcium flux, EC20 dopamine potentiation. 340,000 tested, 0.34% active. potentiation, % at 10 µM;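 active = potentiation over 3 SD above the plate norm, cut at about 30% in these data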; note: 0% is about no effect
# Target sequence (P14416 whole entry, looked up): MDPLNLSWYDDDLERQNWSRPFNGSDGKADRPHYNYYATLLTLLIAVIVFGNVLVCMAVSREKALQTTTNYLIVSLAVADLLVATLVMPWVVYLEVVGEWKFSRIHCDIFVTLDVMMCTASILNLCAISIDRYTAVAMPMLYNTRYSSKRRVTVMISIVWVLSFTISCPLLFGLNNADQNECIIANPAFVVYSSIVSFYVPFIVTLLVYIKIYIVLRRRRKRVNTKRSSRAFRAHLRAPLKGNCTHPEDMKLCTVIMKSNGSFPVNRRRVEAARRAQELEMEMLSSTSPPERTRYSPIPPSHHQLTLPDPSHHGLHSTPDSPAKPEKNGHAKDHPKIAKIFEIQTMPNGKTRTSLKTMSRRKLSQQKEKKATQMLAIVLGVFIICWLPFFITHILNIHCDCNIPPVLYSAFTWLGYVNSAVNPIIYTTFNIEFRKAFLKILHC
#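 Using a no-wash calcium dye in inducible, force-coupled HEK293 Trex cells expressing D2, we tracked fluorescence each second for 180 s after compound, then for 180 s after EC20 dopamine to detect augmented signalling.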
# D2 ag-1 = activates the human D2 dopamine receptor; AID 624465; DiscoveRx PathHunter D2 beta-arrestin, luminescence, 90 min; 100% = 57 uM dopamine signal; activation, % (concentration not given with the values); 360,000 tested, 0.084% active; P14416; in the data active = activation above about 40%; inconclusive = between about 15% and that limit
#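 Agonist mode: compounds alone added to overnight-plated D2 PathHunter cells for 90 min at 37 C, with 57 uM final dopamine (EC100) defining full response. Beta-arrestin recruitment detected by chemiluminescent reagent, read after 1 h at ambient temperature.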
# D2 ag-2 = agonists of human D2 dopamine receptor | P14416 | HEK293 T-REx D2 cells, calcium flux agonist mode | activation, % at 2 µM | 340,000 tested, 0.53% active;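 active = activation over 3 SD above normal in the single-dose calcium agonist read, cut at about 30% in these data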; note: 0% is about no effect
#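 Agonism is scored from calcium flux in a force-coupled, inducible HEK293 cell line expressing D2, read kinetically for 180 s after compound addition against dopamine controls.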
# D2 PAM-2 = potentiates the human D2 dopamine receptor allosterically; P14416; DiscoveRx D2 beta-arrestin cells, luminescence, 90 min; 100% = 57 uM dopamine signal; potentiation, % (concentration not given with the values); 360,000 tested, 0.23% active; AID 624464; in the data active = potentiation above about 50%; inconclusive = mostly about 30% to 49%
#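 D2 cells co-treated with compound plus 50 nM dopamine (EC20) for 90 min at 37 deg C to detect potentiation. Beta-arrestin recruitment was read as enzyme-fragment luminescence after 1 h at ambient temperature. Full response was set by 57 uM dopamine.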
# D2 antag = D2 dopamine receptor (human) antagonism | P14416 | HEK293 TREx D2 cells, calcium flux, dopamine EC80 | inhibition, % at 10 µM | 340,000 tested, 2% active | AID 485344; in the data active = inhibition above about 30%; inactive = below that, where a call was filed; note: 0% is about no effect
#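 Read-out: kinetic calcium fluorescence (1 cycle/s) in inducible HEK293 T-REx D2 cells after an EC80 dopamine addition that followed 180 s compound preincubation. Loss of the dopamine response indicates antagonism.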
# Numbers without * were called inactive; ? = inconclusive; / = not tested or not shown; ! = not active in a repeat.
SMILES,D2 PAM-1,D2 ag-1,D2 ag-2,D2 PAM-2,D2 antag
COc1cccc2cc(C(=O)CC3(O)C(=O)N(Cc4ccccc4)c4ccccc43)c(=O)oc12 (stereo unspecified),40.1*,-2.2,0.1,-1.0,5.0
CC(=O)NC(c1cccc(F)c1)c1nc(-c2ccccc2C)cs1 (stereo unspecified),/,-3.4,/,-5.3,/
Nc1cc(N)nc(SCCc2ccccc2)n1,-1.3,1.9,1.3,1.0,47.1*
CCn1c(NCc2ccccn2)nc2c1c(=O)n(C)c(=O)n2C,63.4*,-1.2,0.0,13.5,0.8
O=C(N/N=C/C=C\c1ccccc1[N+](=O)[O-])c1ccccn1,-21.3,-3.6,-1.0,-15.8,81.4*
Nc1ccn([C@H]2CC[C@@H](CO)O2)c(=O)n1,5.2,-2.2,-0.2,-3.5,37.3*!
CC1CCCC(C)N1C(=S)NCc1ccco1 (stereo unspecified),11.7,1.1,0.1,-6.2,30.5*
Cc1nc(-c2ccc(F)cc2)c(CC(=O)N2CCN(S(=O)(=O)c3cccc([N+](=O)[O-])c3)CC2)s1,-4.5,?,0.1,29.0,33.8*
C#Cc1cccc(N2C(=O)C3C4C=CC(C3C2=O)C2C(=O)N(c3cccc(C#C)c3)C(=O)C42)c1 (stereo unspecified),/,-0.7,/,-8.6,/
O=C(CSc1ncc2c(n1)-c1ccccc1N(Cc1ccc(Cl)cc1)S2(=O)=O)c1ccc(Cl)cc1,0.5,/,0.3,/,/
Cc1cccc(NC(=O)C2CCC(CNS(=O)(=O)c3csc(C(N)=O)c3)CC2)c1C (stereo unspecified),2.7,/,/,/,/
CCCCCCOC(=O)c1ccc(OC(=O)c2cccnc2)cc1,2.8,-3.9,1.3,-14.7,-27.1
Cn1cc(CC(=O)NCCN2CCOCC2)c2ccccc21,39.3*,0.1,0.2,-9.6,24.5
CC1(C)CC(=O)C/C(=N/Nc2nc3ccccc3s2)C1,7.0,-2.9,1.2,-3.2,35.8*
Cc1c(C(=O)OC2CCCCC2)sc2nc[nH]c(=O)c12,30.9*,-1.4,0.3,-7.1,-1.4
C=CCn1c(SCn2nnc3ccccc3c2=O)nnc1-c1ccc(F)cc1,8.4,2.0,-0.1,-1.2,-5.7
COc1ccc(-n2c(CN3CCN(c4ccccn4)CC3)nc3ccc([N+](=O)[O-])cc3c2=O)c(OC)c1,-6.4,-0.1,35.9*,-7.6,6.3
CC(C)(C)NC(=O)C(c1ccncc1)N(Cc1cccs1)C(=O)c1csnn1 (stereo unspecified),-6.3,-1.0,1.1,-3.6,-3.1
CC(C)NCC(O)c1ccc(O)c(O)c1 (stereo unspecified),33.2*,-1.0,5.0,-2.2,17.3
CC(C)(C)c1cc(NC(=O)COC(=O)c2ccc3c(=O)n4c(nc3c2)CCC4)n(-c2ccccc2)n1,46.3*,0.0,-0.1,2.8,-9.9
COc1ccc(S(N)(=O)=O)cc1C(=O)NCCCN1CCN(c2ccc(C)cc2)CC1,-19.1,-2.1,0.7,-46.2,48.6*
Cc1cccc(N(C)S(=O)(=O)c2nnc(NC(=O)C(C)(C)C)s2)c1,10.5,/,-1.0,/,/
Cc1c(C(C)NC(=O)Nc2ccc(F)cc2F)cnn1C (stereo unspecified),-13.4,-3.4,-0.8,-24.1,38.2*
O=C(N/N=C/c1ccccn1)C1CC1,-18.7,-1.1,0.8,3.0,31.9*
CCN(Cc1nc2ccccc2c(=O)[nH]1)C(=O)c1cccc(S(=O)(=O)N2CCc3ccccc32)c1,0.1,0.6,-0.3,-1.3,47.4*
SMILES,D2 PAM-1,D2 ag-1,D2 ag-2,D2 PAM-2,D2 antag
COc1ccc(Cc2noc(CN(C)C3CC(C)(C)NC(C)(C)C3)n2)cc1OC,6.3,-6.3,-0.9,-4.6,10.0
COc1ccc(COC(=O)NC2CCN(S(=O)(=O)c3ccc(OC)cc3)CC2)cc1,10.7,-0.1,-0.7,-4.1,-8.1
Nc1nc(NCc2ccco2)nc(N2CCN(Cc3ccccc3)CC2)c1[N+](=O)[O-],-14.8,-2.9,-0.2,-26.2,88.8*
O=C(CN1CCCCC1)Nc1ccc(C(F)(F)F)cc1Cl,-1.4,-2.1,-0.6,1.0,-28.7
COC(=O)c1cnn(-c2ccc(C)c(C)c2)c1-n1cccc1,12.6,-3.4,0.0,-2.4,30.3*
CC(=O)Nc1ccc(S(=O)(=O)N2CCCN(S(=O)(=O)c3ccc(NC(C)=O)cc3)CC2)cc1,4.9,-0.1,0.1,6.9,3.1
CCCN(CCC)C(=O)Cc1ccc(F)cc1,0.3,-3.5,-0.4,-1.9,18.4
COc1ccc(/C(O)=C2/C(=O)C(=O)N(c3ccccn3)C2c2ccc(OC)c(OC)c2)cc1 (stereo unspecified),-0.6,-5.6,0.0,-6.1,2.7
COc1cc(OC)c(C(=O)Oc2ccc3c(c2)OCO3)cc1OC,13.2,1.1,0.0,-5.6,30.2*
O=c1cc(-c2c(F)c(F)c(F)c(F)c2F)oc2c(F)c(F)c(F)c(F)c12,-11.9,/,17.6,/,56.5*
COc1ccc(Cn2c(C(=O)O)c(CNCCc3ccccc3Cl)c3ccc(C)cc32)cc1,0.1,/,-0.3,/,/
Cc1ccc(S(=O)(=O)c2cn(CC(=O)Nc3ccc4c(c3)OCO4)c3ccc(C)cc3c2=O)cc1,-25.9,/,0.9,/,/
COC(=O)c1ccc(CNC(=O)c2ccc3c(c2)NC(=O)CS3)cc1,-21.3,-4.1,0.1,4.1,37.2*
CCCOc1ccc(C(=O)Nc2ccc(-c3cc4ccccc4oc3=O)c(C)c2)cc1,-0.7,/,0.5,/,/
CC12CCC(=O)N1c1ccccc1C(=O)N2c1ccccc1 (stereo unspecified),34.5*,1.1,0.8,-16.2,-21.2
Cc1ccccc1NC(=O)Cn1c(=O)n(Cc2ccco2)c(=O)c2cccnc21,-2.5,/,/,/,/
Cc1ccc(Cn2c(SCc3ccc(C(=O)N4CCCCC4)cc3)nc3ccncc32)cc1,4.7,/,1.2,/,/
CCOc1ccccc1C1CC(=O)Nc2c1c(=O)n(C)c1ncnn21 (stereo unspecified),13.6,/,-0.1,/,/
COc1cc(O)c2c(c1)OC(C)(C)CC2=O,/,-2.4,1.0,-5.1,3.9
COc1ccc(NC2=CC(=O)CC(c3ccccc3)C2)c(OC)c1 (stereo unspecified),-5.1,-1.2,-0.8,-3.2,31.0*
Cc1ccc(C(=O)c2oc3ccccc3c2NC(=O)C(C)Oc2ccccc2Cl)cc1 (stereo unspecified),-2.7,/,0.5,/,/
Cc1ccc(CN2CCC(c3nc4ccc(Cl)cc4[nH]3)CC2)cc1,-15.3,-1.2,-0.4,-31.1,86.8*
COc1cc(NC(=O)Cc2c(C(=O)O)n(C)c3ccccc23)cc(OC)c1OC,/,5.0,/,-4.1,/
O=C(CCSCc1ccc(Cl)cc1)N1CCN(c2ccccc2F)CC1,-2.0,/,0.7,/,/
